Bioassay records: PubChem BioAssay, several laboratories
NR2F2 inh – inhibitors of human COUP-TFII (NR2F2); P24468; HEK293T NGFI-A luciferase reporter, luminescence; inhibition, % at 8.6 µM; hit rate 0.7% among 370,000; AID 686940;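 active = inhibition above a per-plate cutoff, mean inhibition of test wells between control levels plus 3 SD, cut at about 38% in these data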;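 also: cells cotransfected with COUP-TFII expression vector driving the NGFI-A reporter; 0% = median of COUP-TF2 test wells and 100% = reporter-only cells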
aDG glyco up – alpha-DG glycosylation activation; Pro5-aDG cells, alpha-DG glycosylation AlphaScreen (IIH6); 0% Pro5, 100% B10-LARGE cell signal; activation, % at 10 µM; hit rate 0.22% among 360,000;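 active = activation of at least 8% versus controls, or a plate z-score of at least 8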;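 also: Pro5 are CHO cells carrying HIG-tagged alpha-DG that lacks glycosylation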
GalR3 antag – human GalR3 antagonism; O60755; HEK293 GalR3-CNG cAMP membrane potential fluorescence; galR3 body fused to GalR1 C-terminus; hit rate 0.44% among 360,000; inhibition, % at 3 µM;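 active = inhibition above the screen-wide average plus 3 SD, cut at about 13% in these data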;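 also: forskolin and galanin both at EC90 stimulate the cells; cAMP rise reported by CNG channel membrane potential dye signal; 0% = forskolin plus galanin with DMSO and 100% = forskolin alone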
Target sequence (O60755 1-299 limits assumed): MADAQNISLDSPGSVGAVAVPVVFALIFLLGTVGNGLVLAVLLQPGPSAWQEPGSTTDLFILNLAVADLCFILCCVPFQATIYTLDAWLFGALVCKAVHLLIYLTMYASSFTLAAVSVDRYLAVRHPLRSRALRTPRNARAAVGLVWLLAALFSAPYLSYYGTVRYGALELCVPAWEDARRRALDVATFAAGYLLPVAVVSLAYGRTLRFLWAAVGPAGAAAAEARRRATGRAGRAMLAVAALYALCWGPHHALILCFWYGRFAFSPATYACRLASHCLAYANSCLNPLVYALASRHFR
Gli-Sufu antag – Gli-Sufu pathway antagonism; hit rate 0.74% among 340,000; AID 588413; Sufu-KO-LIGHT fibroblasts, Gli luciferase reporter luminescence; inhibition, % at 5 µM;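 active = inhibition above about 55%, limit read from the data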;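 also: 0% = DMSO-treated cells and 100% = wells with medium but no cells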
HIV Env fusion – blocks HIV Env-driven cell-cell fusion | HeLa-JRFL Env/CEM21 cell fusion, luciferase | inhibition, % at 12.3 µM | hit rate 1.1% among 360,000 | AID 651610;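 active = mean replicate inhibition score of at least 50 and every replicate individually at or above 50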;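 also: 0% = plate neutral controls and 100% = maraviroc near 300 nM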
An asterisk follows results filed as active; / = no result shown; [ ] = dose if it differs, or a comment. Most compounds without a hit are left out; they make up all but 2.1% or so of the library.

SMILES	NR2F2 inh	aDG glyco up	GalR3 antag	Gli-Sufu antag	HIV Env fusion
S=c1[nH]cc(-c2ccccc2)n1-c1cccc(Cl)c1	-1	0	-2	-5	70*
Cc1cccc(-n2ncc3c2CCCC3NC(=O)c2ccc[n+]([O-])c2)c1C (stereo not given)	11	0	-1	40	-4
COc1ccccc1CNC(=O)C[C@H]1C[C@@H]2c3cc(NS(=O)(=O)c4ccc(F)cc4)ccc3O[C@@H]2[C@H](CO)O1	/	/	/	/	94*[16.7 µM]
Nc1ccc(Oc2ccc(Br)cc2)cc1	27	0	-6	8	36
Cc1csc(SCC(=O)c2c(N)n(CC(C)C)c(=O)n(C)c2=O)n1	19	1	-1	20	90*
C=C/C(C)=C/C[C@H]1C(=C)CCC2[C@](C)(C(=O)O)CCC[C@@]21C (stereo not given in full)	/	0	/	-4	/
C(=N\Nc1nncc2ccccc12)/c1ccccn1	-35	0	7	36	84*
O=[N+]([O-])c1ccc2c(c1)CO[C@@]21O[C@H](CCO)C[C@H](O)[C@H]1O	-9	0	0	/	60*
O=C(C[C@@H]1CC[C@@H](NC(=O)c2ccncc2)[C@H](CO)O1)NCCc1ccncc1	/	/	/	/	62*[16.7 µM]
CCN(CC)CCCn1c2c(c(SCC(=O)Nc3cc(C)cc(C)c3)nc1=O)CCC2	10	0	-1	/	-1
CC(C)NC(=O)N(C)C[C@H]1OCCCC[C@@H](C)Oc2ccc(NC(=O)Nc3ccc(F)cc3)cc2C(=O)N([C@@H](C)CO)C[C@H]1C	/	/	/	/	-1[16.7 µM]
N#CC1=C(N)NC(SCC(=O)Nc2ccccc2)=C(C#N)C12CCCCC2	-7	0	-2	1	113*
CCN1[C@@H]2Cn3c(ccc(/C=C/c4ccccc4)c3=O)[C@H]1[C@@H](C(=O)N1CCCCC1)[C@@H]2CO	/	/	/	/	-2[16.7 µM]
O=c1c(-c2ccccc2)c(O)c2c(n1-c1ccccc1)CCCC2	-12	0	-8	-9	/
Cc1ccc(S(=O)(=O)N[C@@H]2C=C[C@H](CC(=O)N3CCc4ccccc4C3)O[C@@H]2CO)cc1	/	/	/	/	26[16.7 µM]
CC(=O)C1=C(C)N(Cc2ccc(Br)cc2)C(=S)NC1c1cccc(Cl)c1 (stereo not given)	13	/	-9	/	70*
CCNC(=O)Nc1ccc2c(c1)C(=O)N(C)[C@H]1CC[C@H](CC(=O)Nc3ccccc3F)O[C@@H]1CO2	/	/	/	/	-8[16.7 µM]
Fc1ccc(/C=N/NC(=S)Nc2cccnc2)cc1F	-40	0	-6	-1	-16
Cc1nnc(SCC(=O)Nc2sc3c(c2C(=O)c2ccccc2)CCCC3)s1	13	0	4	1	57*
Cc1ccc(Cl)cc1N1CCN(C(=O)C2CCN(c3nnc(-n4cccc4)s3)CC2)CC1	15	1	-2	14	56*
C#CCOCCOCCOCCNc1nc(N2CCN(C(=O)[C@H]([C@@H](C)CC)n3cc(CCCCN)nn3)CC2)nc(N2CCN(C(=O)[C@H](CCCCN)n3cc(CC(C)O)nn3)CC2)n1 (stereo not given in full)	-6	0	-4	6	-23
O=S(=O)(c1ccccc1)N1CCN(S(=O)(=O)N2CCCCC2)CC1	10	0	-2	-4	-31
COCC#Cc1cnc2c(c1)C(=O)N([C@H](C)CO)C[C@@H](C)[C@H](CN(C)C(=O)c1cccc(F)c1)O2	/	/	/	/	6[16.7 µM]
C[C@@H]1Cn2cnc(C(=O)N(C)Cc3ccccc3)c2C(=O)N1	17	/	-4	/	-39
Cc1cc(Nc2cccc(C(F)(F)F)c2)cc(=O)n1-c1cccc(C(F)(F)F)c1	11	/	-8	/	67*
CCN(CCCNC(=O)CC(C(=O)N1CCc2ccccc21)n1ccnc1)c1cccc(C)c1 (stereo not given)	-2	0	-4	5	57*
C[C@@H]1CN([C@H](C)CO)C(=O)Cc2cc(NC(=O)CCN3CCOCC3)ccc2O[C@@H]1CN(C)Cc1ccccc1	/	/	/	/	-18[16.7 µM]
O=C(O)CCSc1ncnc2sc(-c3ccccc3)cc12	23	0	-2	46	68*
C=C[C@H](Cc1ccccc1)N(Cc1ccccc1)S(=O)(=O)N(Cc1ccccc1)[C@H](C=C)Cc1ccccc1	11	2	-6	21	61*
C[C@@H]1CN([C@H](C)CO)C(=O)CCCn2cc(nn2)CO[C@@H]1CN(C)Cc1ccc2c(c1)OCCO2	/	/	/	/	2[16.7 µM]
